# Sampled rows, rich in hits. Any-hit rate of the full collection: about 19%.
# DT40 TDP1 CPT: DT40-hTDP1 cell growth loss with CPT; chicken DT40 Tdp1-/-;hTDP1 cells + 20 nM CPT, ATP luminescence, 48 h; 420,000 tested, 12% active; AID 686979; Potency, µM (top dose mostly 46.2 µM), for the others: at the highest dose activity change, negative = growth inhibition, actives largely listed as inhibitors; also: potency is read from the fitted curve at half-maximal effect; nearly all actives have a fitted effect of over 55% in size
#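 Chicken DT40 Tdp1-/- cells stably complemented with human TDP1 were seeded at 400 cells/well in medium containing 20 nM camptothecin, exposed to pin-transferred compounds, and grown at 37 °C for at least 48 hr. Viability was read as ATP luminescence.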
# HT1080 IDH1KD tx: kills HT-1080 cells with IDH1 knockdown. HT-1080 IDH1 knockdown viability, ATP luminescence, 48 h. Potency, µM (top dose mostly 46.1 µM), without a hit: top-dose activity, negative = toxicity, actives largely listed as cytotoxic. 360,000 tested, 2% active. AID 686971;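 also: potency is read from the fitted curve at half-maximal effect; 0% = DMSO wells and -100% = cell-free medium wells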
#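 Luminescent ATP read-out (CellTiter-Glo, 10 min at room temperature) after 48 h compound exposure at 37 °C gave viability of IDH1-knockdown HT-1080 cells. Activity was normalised to DMSO and cell-free wells, then fitted as concentration-response curves.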
# IL1B secr inh: inflammasome signaling inhibition, IL-1 beta readout. THP-1 LPS/ATP IL-1B secretion, AlphaLISA, 16 h; hits give low values. activity change, % at 57.5 µM. 360,000 tested, 4.7% active. AID 743279; in the data active = activity change below about -50%; inconclusive = mostly about -30% to -49%
#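 THP-1 cells pretreated 1 hr with compounds (up to 57.5 uM final), then stimulated with LPS (250 ng/mL final) plus ATP (1.25 mM final); secreted IL-1B measured by AlphaLISA after 16 hr, decreased signal indicating inhibition.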
# HT1080NT lethal: kills 2HG-producing HT-1080-NT fibrosarcoma cells. Potency, µM (highest dose often 46.1 µM), for inactives: top-dose activity, negative = less viability, most hits filed as cytotoxic. HT-1080-NT fibrosarcoma viability, CellTiter-Glo ATP luminescence, 48 h. 360,000 tested, 1.6% active;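 also: NT is the 2HG producing partner of a matched IDH1 knockdown line; potency is read from the fitted curve at half-maximal effect; 0% = DMSO-treated cells and -100% = media-only wells without cells; nearly all actives have a fitted effect of over 55% in size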
#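 Luminescent CellTiter-Glo readout after 48 hours of compound exposure at 37 degrees C defined viability of HT-1080-NT cells. Activity was normalized to DMSO wells and cell-free media wells; concentration-response curves were fitted and assigned curve classes.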
# TDP1 cell noCPT: qHTS for Inhibitors of human tyrosyl-DNA phosphodiesterase 1 (TDP1): qHTS in cells in absence of CPT | AID 686978, 2013 | DT40 Tdp1-/- hTDP1 cells, no CPT, ATP luminescence, 48 h | Potency, µM (top dose mostly 46.2 µM), for the others: top-dose activity change, negative = growth inhibition, most hits filed as inhibitors | 420,000 tested, 15% active; also: potency is read from the fitted curve at half-maximal effect; nearly all actives have a fitted effect of over 55% in size
#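 Stably hTDP1-transfected Tdp1-null chicken DT40 cells were treated with library compounds minus camptothecin and grown for at least 48 hr at 37 °C, after which cellular ATP was quantified by luminescence.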
# Numbers without * were called inactive; ? = inconclusive; nt = no result shown; [ ] = remark or other dose. Unless noted, calls follow the shape of the dose curve; as a rule, active = well fitted curve in the direction sought with a large enough effect; inconclusive = small, poorly fitted or top-dose-only effect, or another doubt; inactive = no such curve, though single readings can be large; an effect the other way counts as inactive or inconclusive. Unless noted, % is scaled to controls: 0 for no effect and ±100 for the full control effect.
SMILES,DT40 TDP1 CPT,HT1080 IDH1KD tx,IL1B secr inh,HT1080NT lethal,TDP1 cell noCPT
O=C(CCc1nc2ccccc2c(=O)[nH]1)NNC(=O)c1ccc(F)cc1,-7%,5%,18,3%,16%
COc1ccc(C)cc1S(=O)(=O)NCC(c1cccs1)S(=O)(=O)c1ccc(C)cc1 (stereo unspecified),23µM*,nt,nt,nt,?
CC1(C)CC(NCCN2CCN(C3=CC(=C(C#N)C#N)CC(C)(C)C3)CC2)=CC(=C(C#N)C#N)C1,18µM*,4%,15,-5%,13µM*
Cc1ccc2nc(C(C)(C)C)c(Cc3cccc(F)c3)n2c1,15µM*,23µM*,-5,16µM*,18µM*
CCC1(C2CCN(C(=O)c3cc4ccccc4o3)CC2)NC(=O)N(CCc2scnc2C)C1=O (stereo unspecified),13%[9.04 µM],nt,nt,nt,?
O=C1NC[C@@H](CCCCN2C[C@H](Cc3ccccc3)N(CCc3ccc(O)cc3)C(=O)C2=O)N(Cc2ccccc2)C1=O,-7%,1%,12,0%,4%
CCCCCCCCN1C(=O)[C@H](CC(=O)NCCc2ccccc2OC)C[C@@]2(C(=O)OC)CC(C)(C)CC=C12,21µM*,?,-24,?,?
COc1ccc(C(=O)Nc2cc(-c3nc4ccccc4s3)ccc2OC)cc1,3.3µM*,nt,nt,nt,5.2µM*
OCCCNc1nc(-c2ccccc2)c2cc(Br)ccc2n1,?,-29%,-76*,-12%,?
Nc1ccc(N2CCOCC2)cc1C(F)(F)F,0%,0%,17,-18%,0%
O=C(NCc1ccccc1)c1cnc(N2CCCCC2)c2ccccc12,23µM*,nt,nt,nt,?
Cc1ccc2oc3nc(C)c(C(=O)Nc4cccc(C(F)(F)F)c4)cc3c(=O)c2c1,-25%,-4%,-6,2%,?
Cc1cccc(NC(=O)C2(c3cccs3)CCOCC2)n1,-2%,-2%,10,-9%,-19%
CC(=O)c1sc(N/N=C/c2cccc(O)c2)nc1C,26µM*,-19%,43,-14%,12µM*
O=C(C1=C[C@@H](c2ccc(C(F)(F)F)cc2)C[C@@H](OCc2ccc(CO)cc2)O1)N1CCN(Cc2ccccc2)CC1,?,-30%,-60*,-30%,?
COc1ccccc1NC(=O)c1cc2c(=O)oc3ccc(C)cc3c2s1,-6%,nt,nt,nt,?
COc1ccc(-c2n[nH]c3c2cnc2ccc(F)cc23)cc1,-2%,nt,nt,nt,8%
CCc1ccc(Nc2ncc3c(n2)CC(C)(C)CC3=O)cc1,-11%,-10%,-61*,-22%,-18%
Cc1cccc(N2CCN(C(=O)Cc3ccccc3[N+](=O)[O-])CC2)c1C,-18%,4%,17,5%,21µM*
COc1ccccc1C(CNC(=O)CCNS(=O)(=O)c1ccc(Br)cc1)N1CCCC1 (stereo unspecified),?,-7%,-9,-10%,?
CC1CCN(c2ccc3c(c2)S(=O)(=O)c2cccc(C(=O)O)c2C3=O)CC1,2%,0%,24,4%,9%
COc1ccc(/C=N/NC(=S)Nc2ccccc2[N+](=O)[O-])cc1O,6.5µM*,?,-4,-26%,4.6µM*
COCCNC(=O)C1=C(N)C(C(=O)Nc2ccc(C)c(S(=O)(=O)N3CCCCC3)c2)SC1=Nc1ccc(C)cc1C (stereo unspecified),18µM*,?,-20,13µM*,18µM*
CCN1CCN(C2=C(NS(=O)(=O)c3ccc(NC(C)=O)cc3)C(=O)c3ccccc3C2=O)CC1,16µM*,-17%,43,-11%,21µM*
Cc1cc(NCCCN2CCOCC2)n2ncc(-c3ccc(Cl)cc3)c2n1,?,-14%,-17,-16%,?
SMILES,DT40 TDP1 CPT,HT1080 IDH1KD tx,IL1B secr inh,HT1080NT lethal,TDP1 cell noCPT
COc1ccc(C)cc1NC(=O)C(=O)NNC(=O)COc1ccc(Cl)cc1,?,?,6,?,23µM*
COc1cccc(OCc2cc(C(=O)N(Cc3ccccc3)CC3CC3)no2)c1,-27%,-9%,-26,-8%,?
c1ccc(-c2nc(NCCCN3CCOCC3)c3ccccc3n2)cc1,9%,-14%,?,-1%,?
O=C(/C=C/c1ccccc1)Nc1ccc(Cl)cn1,2.6µM*,4.6µM*,0,?,3.3µM*
COc1cccc(CNC(=O)CCC2CCCN(C(=O)c3cc4ccccc4o3)C2)c1 (stereo unspecified),?,-7%,-90*,-3%,13µM*
Cc1ccc(C(O)c2ncc(-c3ccc(F)cc3)[nH]2)c(C)c1 (stereo unspecified),?,6%,-10,-18%,?
Cc1ccccc1NC(=O)C(=O)N/N=C/c1cccc(Br)c1,1%,15%,-12,16%,1%
Cc1onc(-c2ccccc2Cl)c1C(=O)OCC(=O)Nc1cccc(S(=O)(=O)N(C)C)c1,?,-2%,-2,?,16µM*
O=C(NCCN1CCOCC1)C1CCN(c2ncnc3c2sc2cccc(F)c23)CC1,12µM*,7%,6,2%,21µM*
CCOC(=O)c1nc(Nc2ccccc2OC)c2ccccc2n1,12µM*,nt,nt,nt,2.6µM*
C=CCN(CC=C)C(=O)C(=O)c1cc(C)n(-c2ccc([N+](=O)[O-])cc2)c1C,?,-3%,10,-4%,15µM*
C=CCn1c(SCn2nnc3ccccc3c2=O)nnc1C1CCCCC1,2%,10%,-1,-1%,-18%
Cn1nc(C(F)(F)F)c2cc(NC(=O)OCc3ccc(F)cc3)sc21,-16%,?,-87*,-24%,-12%
COc1cccc(CCc2ccccc2OCC(CN(C)C)OC(=O)CCC(=O)O)c1 (stereo unspecified),16µM*,nt,nt,nt,11µM*
O[C@@H]1CN(Cc2cccs2)[C@@H](c2ccccc2)C[C@H]1n1cc(-c2ccc(F)cc2)nn1,?,?,-2,-20%,?
COc1cc(C2Sc3ccccc3NC3=C2C(=O)OC3)cc(OC)c1OC (stereo unspecified),16µM*,?,36,-3%,?
CCOC(=O)/C=C1\SCC(=O)N1CC(=O)Nc1cccc(F)c1,2%,3%,-5,3%,-23%

# Screening results deposited in PubChem by National Center for Advancing Translational Sciences (NCATS).
